# Measurements: PubChem BioAssay
# Unmarked numbers belong to inactive results. For part of these data: Measured potencies and affinities stand elsewhere. The source made the active and inactive calls. Unless noted, no rule for the calls is given here.
# Columns and labels:
# [1] = antimalarial activity against Dd2 strain (AID 2302;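 active = growth inhibition above 50% at the single 2 µM test dose, taken to imply half-maximal potency below 2 µM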;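 also: 0% = DMSO untreated growth and 100% = chloroquine plus artemisinin killed control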); conditions: P. falciparum Dd2 in RBCs, LDH growth readout, 72 h; at 2 µM; active compounds read high
# [2] = HepG2 cytotoxicity, primary screen, cytotoxicity control for P. falciparum antimalarial project, cell-based, ATP luminescence (AID 2303;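 active = inhibition above 50%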;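 also: 0% = DMSO wells and 100% = digitonin-killed cells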); conditions: HepG2 viability, 24-48 h, at 10 µM, active compounds read high
# [3] = target: L-lactate dehydrogenase (Plasmodium falciparum (isolate CDC / Honduras)) (UniProt Q27743); test: PfLDH activity inhibition – cell lysate, 3D7 strain, counter-screen for P. falciparum growth inhibition project (AID 2304);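 also: 0% = vehicle and 100% = reference inhibitor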; conditions: P. falciparum 3D7 crude extract, LDH APAD/NBT absorbance; at 2 µM; active compounds read high
# [4] = inhibition of 3D7 malaria parasite growth – strain 3D7 (AID 2306);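 also: 0% = DMSO wells and 100% = chloroquine plus artemisinin control wells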; conditions: P. falciparum 3D7 erythrocytic growth, LDH absorbance, 72 h; at 2 µM; active compounds read high
# [5] = target: Calcium-dependent protein kinase 1 (Plasmodium falciparum (isolate 3D7)) (UniProt P62344); test: PfCDPK1 kinase inhibitors, biochemical, TCAMS library (AID 1159585; cut-off not given, nearly all actives have IC50 up to about 0.98 µM;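 also: inhibitors leave more ATP so luminescence rises with inhibition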); conditions: recombinant PfCDPK1, Kinase-Glo ATP depletion luminescence
# [6] = target: Plasmodium falciparum protein kinase 6 (PK6, PF3D7_1337100) (UniProt Q8IDW1); test: PfPK6 kinase inhibitors, biochemical, TCAMS library (AID 1159586); conditions: recombinant PfPK6, Kinase-Glo ATP depletion luminescence
# [7] = target: Protein kinase 7 (PK7), Plasmodium falciparum 3D7 (PF3D7_0213400) (UniProt Q7YTF7); test: inhibition of Plasmodium PK7 catalytic activity – biochemical, TCAMS antimalarial set, Kinase-Glo luminescence (AID 1159587); conditions: recombinant PfPK7, Kinase-Glo ATP depletion luminescence
# [8] = target: Calcium-dependent protein kinase 4 (Plasmodium falciparum (isolate 3D7)) (UniProt Q8IBS5); test: PfCDPK4 kinase inhibitors, biochemical, TCAMS library (AID 1159588; cut-off not given, nearly all actives have IC50 up to about 0.91 µM); conditions: recombinant PfCDPK4, Kinase-Glo ATP depletion luminescence
# Sequence of Calcium-dependent protein kinase 4 (Plasmodium falciparum (isolate 3D7)) (Q8IBS5 whole entry, looked up): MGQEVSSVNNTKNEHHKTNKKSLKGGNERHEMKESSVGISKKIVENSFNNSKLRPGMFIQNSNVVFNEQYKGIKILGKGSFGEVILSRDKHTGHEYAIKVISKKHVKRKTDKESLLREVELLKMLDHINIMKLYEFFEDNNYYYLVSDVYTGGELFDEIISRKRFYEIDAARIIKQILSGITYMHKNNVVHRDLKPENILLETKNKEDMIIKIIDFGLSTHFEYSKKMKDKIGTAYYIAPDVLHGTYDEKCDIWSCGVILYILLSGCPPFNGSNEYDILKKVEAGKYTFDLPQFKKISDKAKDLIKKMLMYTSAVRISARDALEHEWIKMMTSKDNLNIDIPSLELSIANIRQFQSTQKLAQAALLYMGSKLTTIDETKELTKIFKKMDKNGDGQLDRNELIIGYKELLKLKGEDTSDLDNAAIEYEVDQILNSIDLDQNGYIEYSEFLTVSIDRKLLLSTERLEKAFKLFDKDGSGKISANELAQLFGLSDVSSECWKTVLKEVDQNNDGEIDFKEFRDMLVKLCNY
# Sequence of Plasmodium falciparum protein kinase 6 (PK6, PF3D7_1337100) (Q8IDW1 1-305): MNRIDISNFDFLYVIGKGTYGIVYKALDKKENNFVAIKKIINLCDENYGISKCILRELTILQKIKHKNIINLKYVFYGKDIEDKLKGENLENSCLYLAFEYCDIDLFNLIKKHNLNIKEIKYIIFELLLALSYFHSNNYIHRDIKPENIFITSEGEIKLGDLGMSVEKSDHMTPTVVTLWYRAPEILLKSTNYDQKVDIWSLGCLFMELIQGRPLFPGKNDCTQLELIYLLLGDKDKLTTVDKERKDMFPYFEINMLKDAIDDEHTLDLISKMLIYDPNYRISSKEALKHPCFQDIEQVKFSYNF
# Sequence of Protein kinase 7 (PK7), Plasmodium falciparum 3D7 (PF3D7_0213400) (Q7YTF7 1-343): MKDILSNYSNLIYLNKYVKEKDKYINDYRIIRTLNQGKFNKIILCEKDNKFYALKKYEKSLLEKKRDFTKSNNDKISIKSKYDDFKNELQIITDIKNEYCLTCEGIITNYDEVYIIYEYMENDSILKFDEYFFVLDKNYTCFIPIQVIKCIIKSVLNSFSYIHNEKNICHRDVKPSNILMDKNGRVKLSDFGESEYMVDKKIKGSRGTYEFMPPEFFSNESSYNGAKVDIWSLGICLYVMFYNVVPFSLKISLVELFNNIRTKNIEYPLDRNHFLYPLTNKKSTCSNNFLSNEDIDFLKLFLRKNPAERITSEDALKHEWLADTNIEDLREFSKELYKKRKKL
# Sequence of Calcium-dependent protein kinase 1 (Plasmodium falciparum (isolate 3D7)) (P62344 whole entry, looked up): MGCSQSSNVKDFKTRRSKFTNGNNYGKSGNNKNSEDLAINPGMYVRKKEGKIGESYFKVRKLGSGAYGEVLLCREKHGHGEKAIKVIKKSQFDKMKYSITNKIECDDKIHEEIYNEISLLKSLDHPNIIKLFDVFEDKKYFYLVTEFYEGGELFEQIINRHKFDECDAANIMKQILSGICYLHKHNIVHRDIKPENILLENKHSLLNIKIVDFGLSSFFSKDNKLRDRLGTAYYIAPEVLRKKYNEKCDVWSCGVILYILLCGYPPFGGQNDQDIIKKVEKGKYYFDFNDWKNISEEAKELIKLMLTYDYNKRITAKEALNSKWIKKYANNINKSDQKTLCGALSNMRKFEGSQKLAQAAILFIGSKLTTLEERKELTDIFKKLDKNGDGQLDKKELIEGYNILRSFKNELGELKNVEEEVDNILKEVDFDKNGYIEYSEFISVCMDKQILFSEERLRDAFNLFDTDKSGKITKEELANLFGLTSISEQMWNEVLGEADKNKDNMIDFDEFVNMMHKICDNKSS
# Sequence of L-lactate dehydrogenase (Plasmodium falciparum (isolate CDC / Honduras)) (Q27743 whole entry, looked up): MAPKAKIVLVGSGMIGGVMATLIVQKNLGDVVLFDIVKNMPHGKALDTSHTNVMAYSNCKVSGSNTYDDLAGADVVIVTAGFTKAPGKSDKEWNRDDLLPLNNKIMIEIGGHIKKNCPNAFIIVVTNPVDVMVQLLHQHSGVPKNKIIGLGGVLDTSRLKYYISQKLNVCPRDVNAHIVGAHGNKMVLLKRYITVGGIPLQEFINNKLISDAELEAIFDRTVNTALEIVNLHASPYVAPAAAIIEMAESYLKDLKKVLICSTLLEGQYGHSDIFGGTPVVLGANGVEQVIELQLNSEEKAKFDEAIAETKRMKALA
SMILES,growth inhibition [1],inhibition [2],inhibition [3],growth inhibition [4],outcome [5],outcome [6],outcome [7],outcome [8]
N#Cc1ccc(-n2cc(C(=O)Nc3ccc4c(c3)CCN(C3CCC3)CC4)c(C(F)(F)F)n2)cc1,99% (active),37%,-2%,102% (active),inactive,inactive,inactive,inactive
CCOC(=O)c1ccc(NC(=O)N[C@H]2CCN(CCCCCNC(=O)/C=C/c3ccc(Cl)c(Cl)c3)C2)cc1,1%,21%,-4%,98% (active),inactive,inactive,inactive,inactive
COC(=O)c1ccc(N2CCN(CCCCNC(=O)c3ccc(NC(=O)c4ccc(Cl)cc4)cc3)CC2)c(OC)c1,1%,11%,3%,82% (active),inactive,inactive,inactive,inactive
Cc1onc(-c2ccccc2)c1-c1nc(NCCC(c2ccccc2)c2ccccc2)no1,78% (active),-4%,-7%,100% (active),inactive,inactive,inactive,inactive
O=C(Nc1cccc(C(F)(F)F)c1)Nc1nc2ccc([N+](=O)[O-])cc2s1,76% (active),81% (active),0%,102% (active),inactive,inactive,inactive,inactive
CC(C)c1ccc(OCC(O)CN(C)C(C)C(O)c2ccccc2)c(Br)c1 (stereo not drawn),97% (active),36%,-3%,95% (active),inactive,inactive,inactive,inactive
CCN(CC)CCN(Cc1ccc(-c2ccc(C(F)(F)F)cc2)cc1)C(=O)Cn1c(CCc2ccc(F)c(F)c2F)nc(=O)c2ccccc21,66% (active),38%,-10%,97% (active),inactive,inactive,inactive,inactive
CCOC(=O)C(=CNc1ccc(Cc2cnc(N)nc2N)cc1CC)C(=O)OCC,7%,47%,1%,87% (active),inactive,inactive,inactive,inactive
COc1cc2nc(NCc3ccc(S(N)(=O)=O)cc3)nc(Nc3ccc(Oc4ccccc4)cc3)c2cc1OC,100% (active),14%,-3%,101% (active),inactive,inactive,inactive,inactive
Cc1ccc2[nH]c3c(NCCCN(C)C)ncnc3c2c1,-2%,1%,-4%,99% (active),inactive,inactive,inactive,inactive
O=C(NCc1cc2c(cc1Cl)OCO2)c1ccc(CNC2CCN(Cc3ccccc3)CC2)cc1,47%,11%,-3%,100% (active),inactive,inactive,inactive,inactive
CN(C)C(=O)c1ccc(CN(Cc2ccc(OC(C)(C)C)cc2)Cc2ccc3c(c2)OCCO3)cc1,96% (active),-5%,1%,95% (active),inactive,inactive,inactive,inactive
COc1ccc(NC(=O)/C=C/c2ccccc2Cl)cc1OCCN1CCC(N2CCN(C)CC2)CC1,49%,19%,5%,102% (active),inactive,inactive,inactive,inactive
COc1ccc(NC(=O)/C=C/c2ccccc2Cl)cc1OCCN1CCC(N(C)C)CC1,19%,18%,-2%,89% (active),inactive,inactive,inactive,inactive
OCCN1CCN(c2nc(Nc3cccc(F)c3)c3cnn(-c4ccccc4)c3n2)CC1,76% (active),89% (active),-2%,100% (active),inactive,inactive,inactive,inactive
COc1ccc(C(=O)Nc2cc(Br)c3c(c2)CNCC3)cc1Br,8%,25%,7%,97% (active),inactive,inactive,inactive,inactive
CC(=O)Nc1cccc(C(=O)Nc2ccc(-c3ccc(-c4nc5c(C)cccc5[nH]4)s3)cc2)c1,20%,94% (active),2%,93% (active),inactive,inactive,inactive,inactive
C[C@@H]([C@@H](CCCCc1ccccc1)C(=O)N[C@H](C(=O)Nc1cccnc1)C(C)(C)C)N(O)C=O,98% (active),0%,0%,98% (active),inactive,inactive,inactive,inactive

SMILES,growth inhibition [1],inhibition [2],inhibition [3],growth inhibition [4],outcome [5],outcome [6],outcome [7],outcome [8]
O=C(NOCc1ccccc1)c1cc(Cl)ccc1O,-1%,2%,5%,83% (active),inactive,inactive,inactive,inactive
Cc1noc(C)c1-c1cccc(CNCc2ccc(-c3ccc(-c4nc5c(C)cccc5[nH]4)cc3)cc2)c1,95% (active),28%,5%,102% (active),inactive,inactive,inactive,inactive
CCCCOC(=O)C1=C(C)NC2=C(C(=O)CC(c3ccc(OC)c(OC)c3)C2)C1c1ccc(O)cc1 (stereo not drawn),75% (active),-6%,2%,90% (active),inactive,inactive,inactive,inactive
Cn1cnc(CCNC(=O)c2ccc(-c3ccc(-c4nc5ccc(C(F)(F)F)cc5[nH]4)s3)cc2)c1,99% (active),75% (active),-2%,102% (active),inactive,inactive,inactive,inactive
COc1cc2ccccc2cc1CNCCCCCCNCc1cc2ccccc2cc1OC,24%,98% (active),6%,101% (active),inactive,inactive,inactive,inactive
Cc1cccc(C(O)CNc2ccnc(Nc3cccc(-c4csc(C)n4)c3)n2)c1 (stereo not drawn),88% (active),29%,2%,99% (active),inactive,inactive,inactive,inactive
Cc1cc(C=C2SC(=Nc3ccccc3)N(C3CCCC3)C2=O)c(C)n1-c1ccc(Cl)cc1,70% (active),-8%,-1%,100% (active),inactive,inactive,inactive,inactive
COc1cc(CN=C(Nc2ccc(-c3ccccc3)cc2)Nc2ccc(C#N)cc2O)cc(OC)c1,64% (active),-4%,5%,95% (active),inactive,inactive,inactive,inactive
Cc1nc(-c2cccc(Nc3nccc(NCC(O)c4ccccc4)n3)c2)cs1 (stereo not drawn),82% (active),43%,3%,99% (active),inactive,inactive,inactive,inactive
COc1cc2ccccc2c(OC)c1CCNCCCCNCCc1c(OC)cc2ccccc2c1OC,30%,100% (active),7%,99% (active),inactive,inactive,inactive,inactive
COc1ccc(-c2ccc(NC(=O)c3cccc(Cl)c3)c(F)c2)cc1CNC(C)C,14%,19%,-5%,93% (active),inactive,inactive,inactive,inactive
N#Cc1ccnc(-c2ccc(CNC3CCN(CC4Cn5c(=O)ccc6ccc(F)c4c65)CC3)cc2)c1 (stereo not drawn),41%,24%,2%,88% (active),inactive,inactive,inactive,inactive
O=C(/C=C/c1ccc(Cl)c(Cl)c1)N1CCC(NCc2c[nH]c3ccccc23)CC1,4%,36%,-2%,94% (active),inactive,inactive,inactive,inactive
CN(C)CCOc1cc(NC(=O)c2ccc(-c3ccc(Cl)cc3Cl)cc2)ccc1-c1ccccc1,26%,45%,-4%,98% (active),inactive,inactive,inactive,inactive
CC1(C)CCC(C)(C)c2c1ccc(C1CCN(CCCCNC(=O)c3ccc(-c4ccc(C#N)cc4)cc3)CC1)c2OCC(N)=O,100% (active),99% (active),-3%,102% (active),inactive,inactive,inactive,inactive
FC(F)(F)c1ccc2nc(-c3ccc(-c4cccc(CNCc5cnn(-c6ccccc6)n5)c4)cc3)[nH]c2c1,83% (active),19%,-1%,99% (active),inactive,inactive,inactive,inactive
O=C(/C=C/c1ccc(Cl)c(Cl)c1)NCCCCCCN1CCCN(C(=O)Nc2cc(F)cc(F)c2)CC1,-1%,25%,-6%,99% (active),inactive,inactive,inactive,inactive
COc1ccc2nccc([C@@H](O)CN3CCC(NC(=O)/C=C/c4ccc(F)c5ccccc45)CC3)c2c1,75% (active),37%,0%,100% (active),inactive,inactive,inactive,inactive
